# Hits are enriched below; roughly 6.5% of the tested compounds scored in any of these assays.
# LASV entry inh: inhibitors of Lassa virus binding or cell entry. AID 540256. Lassa virus pseudotype entry inhibition, cell reporter. 300,000 compounds, 1.2% hits. Potency, µM (highest dose often 37.9 µM), for inactives: at the top dose activity change, negative = inhibition, hits mostly inhibitors; calls by dose curve; tested in HEK293 cells; also: potency is read from the fitted curve at half-maximal effect; nearly all actives have a fitted effect of over 50% in size
# Vaccinia mCherry: inhibitors of vaccinia virus infection (mCherry reporter signal); 310,000 compounds, 0.63% hits; AID 720579; Vaccinia virus mCherry reporter infection, fluorescence; Potency, µM (titrated, usually from 36.5 µM), without a hit: at the top dose activity change, negative = inhibition, hits mostly inhibitors; calls by dose curve; tested in A549 cells; also: potency is read from the fitted curve at half-maximal effect; nearly all actives have a fitted effect of over 35% in size
# MARV entry inh: blocks Marburg virus binding to or entry into cells; AID 540276; Potency, µM (doses to about 37.8 µM), without a hit: at the top dose activity change, negative = inhibition, actives largely listed as inhibitors; Marburg virus pseudotyped entry inhibition, cell reporter; 300,000 compounds, 1.8% hits; calls by dose curve; tested in HEK293 cells; also: potency is read from the fitted curve at half-maximal effect
# FMDV antiviral: blocks foot and mouth disease virus; FMDV antiviral cell-based qHTS; 410,000 compounds, 1.2% hits; Potency, µM (doses to about 57.9 µM), inactives show top-dose activity change, negative = inhibition, actives largely listed as inhibitors; AID 1159524; calls by dose curve; tested in HEK293T cells; also: read-out not given here; potency is read from the fitted curve at half-maximal effect; nearly all actives have a fitted effect of over 45% in size
# VACV Venus inh: vaccinia inhibition (Venus reporter); Vaccinia virus Venus reporter expression, fluorescence; Potency, µM (series often up to 36.5 µM), without a hit: at the top dose activity change, negative = inhibition, actives largely listed as inhibitors; 330,000 compounds, 0.46% hits; calls by dose curve; tested in A549 cells; also: potency is read from the fitted curve at half-maximal effect; nearly all actives have a fitted effect of over 30% in size
# HCMV antiviral: blocks human cytomegalovirus replication; HFF cells, HCMV-luciferase reporter, 72 h; active compounds read low; activity change, negative = inhibition, % at 57.5 µM; 410,000 compounds, 4.5% hits; AID 1259415; in the data active = activity change below about -60%; inconclusive = no clear call, values can overlap the other calls; inactive = above about -39%
#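 Cell-based, HFFs, 1000 cells/well, 16 h 37C; cpds in DMSO + HCMV-luc, MOI 1 PFU/cell; 72 h 37C; OneGlo luminescence after 5 min RT; norm. to buffer vs Salinomycin 10uM.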
# The depositor's hits bear a star; i = inactive; ? = inconclusive; / = no result given; [ ] = remark or other dose. % is scaled to controls: 0 for no effect and ±100 for the full control effect.
SMILES,LASV entry inh,Vaccinia mCherry,MARV entry inh,FMDV antiviral,VACV Venus inh,HCMV antiviral
CCCCC(O)(c1ccc(CC)cc1)C(CN1CCOCC1)c1ccccc1 (stereo not given),/,/,/,-4%,/,-71*
CCOC(=O)c1cnc2c(cnn2CC)c1NN=C(C)C,3%,/,?,-1%,/,/
NNc1ncnc2scc(-c3ccc(Cl)cc3)c12,-3%,?,-25%,?,-28%,-99*
COc1ccc(C2NCCc3c2[nH]c2ccccc32)cc1COc1ccc(F)cc1 (stereo not given),23µM*,/,?,?,/,-98*
CCc1ccccc1NC(=O)C1CCN(c2nn3c(=O)cc(C)nc3s2)CC1,21%[46.1 µM],0%,-9%[46.1 µM],23%,-15%,0
O=C(Nc1ccc(NS(=O)(=O)c2ccccc2)cc1)c1ccc(Cl)cc1,?,-22%,-1%,2%,-22%,-14
CCc1ccccc1NC(=O)c1ccc2[nH]c(C)c(C)c2c1,?,-23%,/,36%,-18%,83
O=c1[nH]c2ccc(Cl)cc2c(-c2ccccc2)c1N1CCN(CCO)CC1,?,/,10µM*,-24%,/,-28
Cc1ccc(CN2CC=CS2(=O)=O)cc1,/,/,/,/,/,-22
COc1ccc(CCNc2nc(-c3ccncc3)cs2)cc1OC,/,-19%,/,?,-8%,-26
COc1ccc(CCNC(=O)c2ccc(Cl)c(S(=O)(=O)N(C)c3ccccc3)c2)cc1,?,-22%,?,28µM*,?,-68*
COc1ccccc1N(C)S(=O)(=O)c1ccc(C(=O)Nc2cccc(S(=O)(=O)N3CCOCC3)c2)cc1,/,/,/,25µM*,/,?
Cc1ccc(C(NC(=O)N2CCCCC2)=C(Cl)Cl)cc1F,2%,/,-10%,?,/,-80*
CCOCCOC(=O)c1[nH]c2c(c1C)C(=O)CC(c1ccccc1)C2 (stereo not given),?,-15%,?,-20%,?,-71*
COc1ccc(CCNC(=O)CCCCn2c(=O)c3ccccc3n(CC(=O)Nc3c(C)cccc3C)c2=O)cc1OC,4%[46.1 µM],-6%,-1%[46.1 µM],-8%,-2%,-109*
COc1ccc(-c2cncnc2N)cc1OC,/,-26%,/,?,-10%,-18
CC(C)[C@@H]1NC(=O)[C@@H]2CSCCS(=O)(=O)N2C1=O,?,/,/,/,/,6
Cc1ccc(Oc2nnc(-c3cccs3)c3ccccc23)cc1C,-16%,-21%,?,?,?,-62*
Cc1ccc2nc3sc(C(=O)N4CCOCC4)c(N)c3cc2c1,?,?,0.41µM*,10µM*,-12%,-69*
O=C(NCCN1Cc2ccccc2OC(c2ccccc2F)C1)c1cncs1 (stereo not given),/,-17%,/,-4%,2%,/
CC[C@H](OC(C)=O)C(C[C@H](C)N(C)C)(c1ccccc1)c1ccccc1,/,-7%,/,-23%,-16%,-86*
CCc1sc(C(=O)Nc2ccc3c(c2)OCCO3)cc1Br,/,/,/,/,/,30
O=C(Nc1ccccc1SCC1CSc2nc3ccccc3c(=O)n21)c1ccccc1 (stereo not given),?,/,?,-9%,-7%,-70*
Cc1n[nH]c(=O)c2c(NC(=O)CSc3nc4ccccc4c(=O)n3C(C)C)oc(C)c12,?,-27%,?,-26%,-17%,14
COc1ccc(NC(NC(=O)c2cccnc2)C(Cl)(Cl)Cl)cc1 (stereo not given),-8%[46.1 µM],-11%,?,21%,-7%,-85*
SMILES,LASV entry inh,Vaccinia mCherry,MARV entry inh,FMDV antiviral,VACV Venus inh,HCMV antiviral
Cc1ccc2nc(-c3ccc(SCC(=O)Nc4ccc5c(c4)OCCO5)nc3)[nH]c2c1,?,-26%,-14%,11%,-14%,45
COc1cccc(N2CCN(C(=O)CC(C)(C)CC3=NS(=O)(=O)c4ccccc4N3)CC2)c1,?,-8%,-17%[46.1 µM],?,-15%,-72*
COc1ccc(CC(=O)Nc2nc(-c3ccncc3)cs2)cc1,?,-18%,?,-7%,-9%,-82*
Cc1cc(O)c(Sc2ncn[nH]2)cc1NS(=O)(=O)c1ccc(Cl)cc1,-1%,-27%,-26%,-12%,-16%,-2
O=S(=O)(Nc1ccc(N2CCOCC2)cc1)c1ccc(F)cc1,-13%,-10%,-28%[46.1 µM],-4%,1%,20
O=C(NCC1CCCCC1)C1(CC2CC(c3cccc(Br)c3)=NO2)CCNCC1 (stereo not given),/,11µM*,/,0%,10µM*,-27
CCn1nc(C)c(CNC(=O)c2cc(COc3ccccc3SC)on2)c1C,-20%[46.1 µM],-13%,27%[46.1 µM],?,-10%,-64*
CCCC(=O)NC(c1ccc2c(c1)OCO2)c1cc(Cl)c2cccnc2c1O (stereo not given),?,13µM*,?,-25%,?,/
CS(=O)(=O)c1ccc2nc(N)sc2c1,7%,-13%,12%,12%,-7%,48
CC1CN(CCC(=O)NCc2ccc3ncccc3c2)Cc2cc(Cl)ccc2O1 (stereo not given),/,-8%,/,-4%,8%,/
COc1ccc(OC)c(-c2noc(N3CCN(c4ccc(Cl)cc4)CC3)n2)c1,-2%[46.1 µM],-14%,/,-19%,-17%,-26
Cc1oc(-c2ccc(C(=O)NCc3ccccc3)cc2)nc1CS(=O)(=O)c1ccccc1,-2%[46.1 µM],-27%,/,?,-29%,0
COc1ccccc1Nc1nn2c(=O)c3ccc(C(=O)NC4CCCCC4)cc3nc2s1,8%[46.1 µM],-13%,/,?,-17%,0
CCC(C)CCN1C(Nc2ccccc2)=NC[C@@H]1Cc1ccccc1 (stereo not given in full),/,-9%,/,?,-7%,-100*
C=C(C)COc1ccc(-c2nc(N)ncc2-c2ccc(OC)cc2)c(O)c1,/,/,-3%,/,/,0
CC(C)(O)/C=C/C(=O)C(C)(O)C1C(O)CC2(C)C3CC=C4C(C=C(O)C(=O)C4(C)C)C3(C)C(=O)CC12C (stereo not given),0.32µM*,7.9µM*,0.11µM*,-5%,28µM*,-97*
COc1ccc(/C=N/NC(=O)CN(CCc2ccccc2)S(=O)(=O)c2ccc(NC(C)=O)cc2)cc1OC,?,i,?,-10%,-6%,33
COc1cccc(/C=N/NC(=S)Nc2cccc(S(=O)(=O)N(C)C)c2)c1,/,/,/,?,/,0
Cc1noc(C)c1-c1nccc(N2CCN(C)CC2)n1,/,/,/,3%,/,/
CCOc1ccc(S(=O)(=O)N2CN(c3cccc(C(C)=O)c3)c3nc4ccccc4nc32)cc1,?,i,-11%,-15%,-7%,-71*
COc1ccccc1N1CCN(c2nc(C)nc3c2oc2ccccc23)CC1,?,/,?,28µM*,/,-82*
Cn1c(SCC(=O)N/N=C/c2ccc([N+](=O)[O-])s2)nnc1-c1ccccc1,?,28µM*,?,?,?,-91*
COc1cccc(CN2CCCC(C(=O)c3ccc4c(c3)OCO4)C2)c1OC (stereo not given),-14%[46.1 µM],-22%,11µM*,-13%,-9%,-36

# Assay outcomes as filed in PubChem.
